According to PubChem BioAssay AID862 (The Scripps Research Institute Molecular Screening Center, 2007):
In all, about 190,000 compounds went through this assay and about 1,700 (0.89%) were called active. This is one part of a sample in which actives are shown more often than they occur. Values without a mark were called inactive.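 How the source made its calls: active means inhibition above the mean inhibition across all screened compounds plus 3 SD (cut at about 44% in these data); inactive means the rest.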

Test: blockers of STAT3 transcriptional signaling – U3A cells, luciferase, luminescence, MLSCN library, primary screen (AID 862);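 further: 0% = DMSO only wells and 100% = 100 µM nifuroxazide control wells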
Conditions: IL-6 STAT3-luciferase reporter, at 5.5 µM, stronger effect = higher value, host cell line lacks STAT1

SMILES	inhibition
CCSc1nnc(NC(=O)Cc2ccccc2OC)s1	1.7%
Cc1nn(CC#N)c(=O)n1N(C)c1ncc(C(F)(F)F)cc1Cl	6.6%
O=S(=O)(NC1CC1)c1ccc2c3c(cccc13)CC2	11.9%
CCn1c2ccccc2c2cc(NC(=O)COC(=O)c3cc(S(=O)(=O)N4CCCCC4)ccc3Cl)ccc21	4%
Cc1ccccc1-n1nc(SCC(=O)O)sc1=S	3.4%
Cc1ccc(-n2nc3cc(C)c(NC(=O)c4cccnc4)cc3n2)cc1	11.8%
COc1cc(/C=N/NC(=O)c2ccccc2)ccc1OS(=O)(=O)c1ccccc1	1.7%
OC(COc1ccc(CN2CCSCC2)cc1)CN1CCCCC1 (stereo unspecified)	4.3%
Cc1c(C(=O)O)nnn1-c1nonc1N	-8.4%
CC(=O)NC(Cc1ccc(F)c(F)c1)C(=O)NC1CCN(c2nnnn2-c2ccccc2)CC1 (stereo unspecified)	10.3%
COc1ccc(C2=NOC3(CC(=O)N(c4ccc(C)cc4)C3=O)C2)cc1 (stereo unspecified)	0%
CCCN(CC(=O)Nc1ccc(C(N)=O)cc1)CC(=O)Nc1ccccc1C	3.9%
Cc1cc(C)cc(OCC(=O)Nc2ccc(S(=O)(=O)Nc3ccccn3)cc2)c1	-0.1%
O=C(O)c1ccc(N/N=C/c2ccc3ncccc3c2)cc1	69.5% (active)
O=C(COC(=O)C1CC2C=CC1C2)Nc1ccccc1 (stereo unspecified)	1%
CCOc1ccc(Nc2nc(Cl)nc(N3CCN(c4ccc(OC)cc4)CC3)n2)cc1	-0.7%
c1csc(-c2nc(-c3ccncc3)no2)c1	16.8%
CCC(=O)Oc1cccc(C(=O)Nc2ccc(-c3nnc(-c4ccco4)o3)cc2)c1	11.2%
COc1ccc(C(=O)NC(=S)Nc2ccc(Cl)cn2)cc1OC	20.4%
CCOCCCNCc1ccc(OCc2ccc(F)cc2)c(OC)c1	5.2%
Clc1ccc2nc(CSc3ccccc3)cn2c1	62.7% (active)
O=C(Cc1ccccc1)N1CCN(S(=O)(=O)c2ccc([N+](=O)[O-])cc2)CC1	-1.6%
Cc1cc(C)c2[nH]c(=O)c(CN(Cc3ccccc3)C(=S)NCCCN(C)C)cc2c1	-4.1%
COc1ccc(-c2nc3cc([N+](=O)[O-])ccc3o2)cc1OC	20.3%
O=c1[nH]oc(O)c1-c1ncc(C(F)(F)F)cc1Cl	-6.5%
CCC(=O)NC(=Nc1nc2ccccc2s1)NC(=O)CC	12.8%

SMILES	inhibition
CCNC(=S)NNC(=O)c1ccc2ncccc2c1	7.8%
CC(Sc1nc(-c2ccccc2)cc(C(F)(F)F)n1)C(=O)Nc1ccc2c(c1)OCO2 (stereo unspecified)	-2.7%
COc1ccc(Nc2ncc(F)c(N3CCOCC3)n2)cc1	50.7% (active)
Cc1ccc(S(=O)(=O)N(C)C)cc1NC(=O)COC(=O)c1c(C)noc1C	6.4%
CC1CCCN(S(=O)(=O)c2ccc(N(C(=O)c3cnccn3)C(C(=O)NC3CCCCC3)c3cccs3)cc2)C1 (stereo unspecified)	5.3%
N#Cc1nc(COc2ccc(-c3ccccc3)cc2)oc1NCc1cccnc1	45.2% (active)
Cc1ccc(NC(=O)C(=O)NCC2CCN(C(=O)c3cccc([N+](=O)[O-])c3)CC2)cc1	6.1%
COc1ccc(Cn2c(=O)sc3ccccc32)cc1OC	51.6% (active)
CCC(C)CN1CCC(CO)(Cc2ccccc2Cl)CC1 (stereo unspecified)	3.5%
COc1ccc(NC(=O)c2cc3nc(-c4ccccc4)cc(C)n3n2)cc1OC	17.9%
CCN(CC)c1ccc(/C=N/Nc2nc(C)cc(C)n2)c(O)c1	16%
Cc1ccc(CN(C)CC(=O)Nc2cccc([N+](=O)[O-])c2)o1	5.5%
O=C(O)c1ccc(N/N=C/c2cn(-c3ccccc3)nc2-c2cccs2)cc1	1%
C(=N\Nc1ccc2ccccc2n1)/c1ccc2c(c1)OCO2	91.2% (active)
C=CC[n+]1c(-c2ccc(C)cc2)csc1NNC(=O)Nc1ccccc1	46.3% (active)
CC(C)N(C(=O)CSc1nc(COc2ccccc2)nc2ccccc12)C(C)C	10.8%
O=C(Nc1ccccc1Cc1ccccc1)c1ccc2c(c1)SC1=NS(=O)(=O)CCN12	-8.5%
CC(C)OCCCNc1ncnc2c1[nH]c1ccc(F)cc12	80.4% (active)
COc1ccc(S(=O)(=O)Nc2cccnc2)c(Cl)c1Cl	5.5%
COC(=O)c1c(C)oc2ccc(N(C(=O)Oc3ccccc3)S(=O)(=O)c3ccccc3)cc12	5.2%
O=C(NCCc1ccccc1)c1ccc(OCCOc2ccccc2)cc1	-1.4%
C=CCn1nc(-c2ccccc2)c2c(C)onc2c1=O	1.6%
Cc1ccc(Nc2nnc(SCc3ccccc3)s2)cc1	-15.7%
c1ccc(Nc2nc(N3CCOCC3)c3ccccc3n2)cc1	22%
CCCOC1CCCN(Cc2cn(C)nc2-c2ccccc2F)C1 (stereo unspecified)	3.9%
COCCCNC(=O)/C=C/c1ccc(OCc2c(F)cccc2Cl)cc1	20%

SMILES	inhibition
Cc1cccc(C)c1Nc1nnc(SCC(=O)Nc2sccc2C#N)s1	6.5%
O=C(Nc1ccc(NC(=O)c2cccs2)cn1)c1ccco1	48.3% (active)
O=C(Cn1cnc2ccccc21)N/N=C/c1ccco1	1.9%
FC(F)(F)c1cccc(Nc2ncnc3ccccc23)c1	16.5%
Cc1cc(C(=O)CSc2nc(N)cc(=O)[nH]2)c(C)n1-c1cccc(F)c1	20.1%
O=C(/C=C\NCC(=O)c1ccccc1)c1ccccc1	22.1%
Cc1ccc(NC(=O)Nc2nnc(-c3ccncc3)s2)cc1	9.8%
Cn1ccc(=NC=C(C#N)C#N)c2ccccc21	1.3%
COc1ccc(CCNC(=O)Cn2c(=O)n(CC3CCCO3)c(=O)c3ccccc32)cc1OC (stereo unspecified)	10.4%
CC(OC(=O)c1ccc2ccccc2n1)C(=O)c1ccccc1 (stereo unspecified)	-6.4%
CC1CCN(c2ccc(C(=O)Nc3nnc(C4CC4)s3)cc2[N+](=O)[O-])CC1	-3%
OCCC1CN(Cc2ccc(Oc3ncccn3)cc2)CCN1CCc1ccccc1 (stereo unspecified)	4.1%
CCOc1ccc(OCc2cccc(C(=O)N(CC)CC)c2)cc1	70.7% (active)
Cc1csc(NC(=O)Nc2ccccc2[N+](=O)[O-])n1	-24.9%
Nc1nnc(SCn2nnc3ccccc3c2=O)s1	9.1%
Cn1cccc1-c1nc2ccccc2n1C	16.4%
COCCC(=O)Nc1ccc2c(c1)CN(C(=O)CCOC)CC2	-5.3%
CCOc1cccc(/C=N/N2C(=O)CSC2=S)c1O	2.5%
Nc1c(C(=O)O)cnn1-c1ccccc1	-7.4%
COc1ccc(-n2ncc3c(N4CCCc5ccccc54)ncnc32)cc1	30.9%
CCCCCCn1c(CN2CCCCC2)nc2c1c(=O)n(C)c(=O)n2C	-8.1%
O=C(Nc1cccnc1)c1cccc(S(=O)(=O)N2CCCC2)c1	6.6%
Brc1ccc2nc(N3CCCC3)sc2c1	30.3%
CC(C)CC(=O)N/C(N)=N/c1nc2ccccc2s1	47% (active)
Fc1cccc(CSc2nnc3ccc(-c4ccncc4)nn23)c1	9.1%
COc1ccc(/C=C/C(=O)c2ccc(NS(=O)(=O)c3ccc(C)cc3)cc2)cc1O	-5.1%

SMILES	inhibition
O=C(Nc1cccc(S(=O)(=O)N2CCCCC2)c1)c1ccc2c(c1)OCO2	11.4%
CCOC(=O)CNc1nc2ccccc2n2c(C)nnc12	24.4%
Cc1ccc(-c2cc(C(=O)N/N=C/C=C/c3ccco3)c3ccccc3n2)cc1C	46.8% (active)
CCCCn1c(N)c(N(CC)C(=O)/C=C/c2ccco2)c(=O)[nH]c1=O	-5.6%
COc1ccccc1C1SCCN1C(=O)c1ccc([N+](=O)[O-])cc1 (stereo unspecified)	-1.1%
COc1cc(N=Cc2c(O)[nH]c3ccccc23)cc(OC)c1OC	56% (active)
CC1CCCCC1NC(=O)CO/N=C/c1ccc(OC(F)F)cc1 (stereo unspecified)	-1.1%
CCCCCc1ccc(-c2ccc(C(=O)O)cc2)nc1	52.6% (active)
CN1C(=O)/C(=C/c2ccco2)SC1=Nc1cccc(C(=O)O)c1	3.5%
c1ccc(C2CNCc3c2ccc2ccccc32)cc1 (stereo unspecified)	3.3%
COc1ccc(-c2csc(NC(=O)CCCc3cccs3)n2)cc1	23.2%
COc1ccccc1Oc1ccc(S(=O)(=O)Nc2cccnc2)cc1	48.9% (active)
CCOC(=O)C(=Cc1ccccc1OC)C(=O)OCC	9.9%
C=CCn1c(C)cc(C2=NNC(=NCC)SC2)c1C	108% (active)
Cc1cccc(NC(=O)c2cc([N+](=O)[O-])ccc2N2CCN(C)CC2)c1	6.2%
O=c1c2ccccc2nc2n1C1(CCCCC1)Cc1ccccc1-2	-3.8%
COC(=O)COc1ccc(S(=O)(=O)Nc2ccc(NC(C)=O)cc2)cc1	-2%
COc1ccc(NS(=O)(=O)c2ccc(NC(C)=O)cc2)cc1OC	47.9% (active)
Cc1noc(C)c1COc1cccc(C(=O)Nc2cccnc2)c1	14.6%
CCCc1ccc(-c2csc(NC(=O)Cc3cccs3)n2)cc1	43.7% (active)
CCOc1ccc(-c2nnc(-c3ccco3)o2)cc1	77.6% (active)
COCC(C)NC(=O)CSc1nc2nn(-c3ccccc3)c(=O)c-2c2n1CCCCC2 (stereo unspecified)	2.7%
O=C(OCC(=O)c1cccs1)c1ccc([N+](=O)[O-])o1	0.6%
